This is an account of results in PubChem BioAssay (Tox21).

Inconclusive results are not listed. The source made the active and inactive calls. Unless noted, the call rests on the fitted dose curve; in most records, active means well fitted curve in the direction sought with a large enough effect in the repeat runs; inconclusive means weak or mixed curves; inactive means no such curve, though single readings can be large; an effect the other way counts as inactive or inconclusive.

Test [1] in a line: qHTS assay to test for compound auto fluorescence at 535 nm (green) in HEK293 cells (AID 720680). Further: potency means the concentration at half of the fitted maximal effect. On the technique in general: Quantitative high-throughput screening tests each substance at several concentrations.
Test [2] can be described thus: qHTS assay to test for compound auto fluorescence at 460 nm (blue) in HEK293 cell free culture (AID 720681). The procedure, abridged: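 Blue fluorescence (Ex 405/Em 460 nm, triamterene-equivalent) was read immediately after pin transfer of compound or DMSO into medium (DMEM, 10% FBS) without cells.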
Test [3] is described as follows: qHTS assay to test for compound auto fluorescence at 535 nm (green) in HEK293 cell free culture (AID 720682). Further: potency means the concentration at half of the fitted maximal effect. The essentials: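 Using fluorescein as calibrant, autofluorescence was quantified at 485/535 nm in cell-free DMEM containing 10% FBS after pintool addition of compound or vehicle.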
Test [4] is described as follows: qHTS assay to test for compound auto fluorescence at 590 nm (red) in HepG2 cell free culture (AID 720684). The procedure, abridged: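 No cells present: MEM + 10% FBS only. Compound pinned in, red label read (540/590 nm). Activity = fluorescence equivalent to Rose Bengal sodium.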
A short description of test [5]: qHTS assay to test for compound auto fluorescence at 460 nm (blue) in HepG2 cell free culture (AID 720685). The procedure, abridged:
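Cell-free plates of MEM plus 10% FBS received 23 nL compound or DMSO vehicle; blue-channel (405/460 nm) intensity scored against triamterene as reference fluorophore.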

A short description of test [6]: qHTS assay to test for compound auto fluorescence at 535 nm (green) in HepG2 cell free culture (AID 720686). Further: potency means the concentration at half of the fitted maximal effect.
Test [7] can be described thus: qHTS assay to test for compound auto fluorescence at 460 nm (blue) in HepG2 cells (AID 720687). The essentials: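 Blue-channel autofluorescence (Ex/Em 405/460 nm, triamterene-equivalent) was measured after 1 hr compound exposure at 37 C, 5% CO2. Cells were HepG2, plated overnight at 37 C in MEM plus 10% FBS.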
Test [8] deals with Glucocorticoid receptor (Homo sapiens) (UniProt P04150). As to the kind of experiment: qHTS assay to identify small molecule agonists of the glucocorticoid receptor (GR) signaling pathway (AID 720691; active means well fitted activation curve with a large enough effect in the signal ratio in the repeat runs, not every such curve was filed as active; the % refers to the signal ratio). The following applies: GR-bla HeLa, beta-lactamase reporter ratio, 18 h; activation: at 62.4 µM (top of the series). The procedure, abridged:
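Compounds in DMSO, alongside positive controls, were added to GR-bla HeLa reporter cells and incubated 18 h at 37 C; GRE-driven beta-lactamase was detected by fluorescence after 2 h with FRET substrate at room temperature.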

Test [9] shares this target. As to the kind of experiment: qHTS assay to identify small molecule antagonists of the glucocorticoid receptor (GR) signaling pathway (AID 720692; active means well fitted inhibition curve with a large enough effect in the signal ratio in the repeat runs, not every such curve was filed as active; the % refers to the signal ratio). The procedure, abridged:
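In a 1536-well cell format, compounds were added 4 h after seeding GR-bla HeLa cells, together with dexamethasone at 5 nM final; reporter activity was measured by FRET-substrate fluorescence following 18 h at 37 C.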

A short description of test [10]: qHTS assay to identify small molecule antagonists of the glucocorticoid receptor (GR) signaling pathway - cell viability counter screen (AID 720693). Further: nearly all actives have a fitted effect of over 55% in size. Further: potency means the concentration at half of the fitted maximal effect.
Test [11] can be described thus: qHTS assay for identifying genotoxic compounds that show differential cytotoxicity against isogenic chicken DT40 cell lines with known DNA damage response pathways - wild type cell line (AID 743012). Further: nearly all actives have a fitted effect of over 60% in size. Further: potency means the concentration at half of the fitted maximal effect. The essentials:
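Viability of DNA repair-proficient chicken DT40 cells was assessed by CellTiter-Glo luminescence following 40 h compound exposure at 37 C/5% CO2.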

The nature of test [12]: qHTS assay to identify small molecule antagonists of the androgen receptor (AR) signaling pathway - cell viability counter screen (AID 743033; further: nearly all actives have a fitted effect of over 45% in size; further: potency means the concentration at half of the fitted maximal effect).
Test [13] is described as follows: qHTS assay to identify small molecule antagonists of the androgen receptor (AR) signaling pathway using the MDA cell line - cell viability counter screen (AID 743041; further: nearly all actives have a fitted effect of over 45% in size; further: potency means the concentration at half of the fitted maximal effect). The procedure, abridged:
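Using the breast carcinoma line MDA-kb2 AR-luc, test chemicals were co-incubated with R1881 for 16 h; CellTiter-Fluor reagent, added at 15.5 h, provided a fluorescence measure of live cells.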

The nature of test [14]: qHTS assay for identifying genotoxic compounds that show differential cytotoxicity against isogenic chicken DT40 cell lines with known DNA damage response pathways - Rad54/Ku70 mutant cell line (AID 743015). Further: nearly all actives have a fitted effect of over 60% in size. Further: potency means the concentration at half of the fitted maximal effect.
The target in test [15] is Androgen receptor (Homo sapiens) (UniProt P10275). As to the kind of experiment: qHTS assay to identify small molecule agonists of the androgen receptor (AR) signaling pathway using the MDA cell line (AID 743040; further: nearly all actives have a fitted effect of over 20% in size; further: potency means the concentration at half of the fitted maximal effect). The essentials:
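Stable MMTV-luciferase reporter in MDA-kb2 cells; note the promoter carries GR as well as AR response elements. 16 h compound treatment, 37C, 0% CO2; ONE-Glo luminescence endpoint.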

For test [16] the target is unchanged. As to the kind of experiment: qHTS assay to identify small molecule antagonists of the androgen receptor (AR) signaling pathway using the MDA cell line (AID 743042; further: nearly all actives have a fitted effect of over 55% in size). The procedure, abridged: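 Antagonist mode: compounds plus R1881 agonist added to MDA-kb2 AR-luc cells, incubated 16 h at 37C. Luciferase reporter luminescence quantified, with multiplexed CellTiter-Fluor readout for cell viability.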

Test [17] can be described thus: qHTS assay for identifying genotoxic compounds that show differential cytotoxicity against isogenic chicken DT40 cell lines with known DNA damage response pathways - Rev3 mutant cell line (AID 743014). Further: nearly all actives have a fitted effect of over 55% in size. Further: potency means the concentration at half of the fitted maximal effect.
Test [18] can be described thus: qHTS assay to test for compound auto fluorescence at 590 nm (red) in HEK293 cell free culture (AID 720683). The procedure, abridged: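 Red-channel autofluorescence of compounds in culture medium (DMEM, 10% FBS), no cells, measured at 540/590 nm. Rose Bengal sodium is the reference fluorophore for equivalence.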
Test [19] concerns the target Androgen receptor (Homo sapiens) (UniProt P10275). As to the kind of experiment: qHTS assay to identify small molecule agonists of the androgen receptor (AR) signaling pathway (AID 743036; active means well fitted activation curve with a large enough effect in the signal ratio in the repeat runs, with a control signal flat, not every such curve was filed as active; the % refers to the signal ratio; further: potency means the concentration at half of the fitted maximal effect). The procedure, abridged: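 In this Tox21 qHTS, 2,000 HEK293 AR-bla cells per well were incubated with compounds for 16 h at 37C and 5% CO2. Fluorescence intensity was recorded 2 h after adding LiveBLAzer B/G FRET substrate at room temperature.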
Tags describe the fitted curve by direction and shape or compound fluorescence and quenching.

Androgen receptor (Homo sapiens), sequence (P10275 whole entry, looked up): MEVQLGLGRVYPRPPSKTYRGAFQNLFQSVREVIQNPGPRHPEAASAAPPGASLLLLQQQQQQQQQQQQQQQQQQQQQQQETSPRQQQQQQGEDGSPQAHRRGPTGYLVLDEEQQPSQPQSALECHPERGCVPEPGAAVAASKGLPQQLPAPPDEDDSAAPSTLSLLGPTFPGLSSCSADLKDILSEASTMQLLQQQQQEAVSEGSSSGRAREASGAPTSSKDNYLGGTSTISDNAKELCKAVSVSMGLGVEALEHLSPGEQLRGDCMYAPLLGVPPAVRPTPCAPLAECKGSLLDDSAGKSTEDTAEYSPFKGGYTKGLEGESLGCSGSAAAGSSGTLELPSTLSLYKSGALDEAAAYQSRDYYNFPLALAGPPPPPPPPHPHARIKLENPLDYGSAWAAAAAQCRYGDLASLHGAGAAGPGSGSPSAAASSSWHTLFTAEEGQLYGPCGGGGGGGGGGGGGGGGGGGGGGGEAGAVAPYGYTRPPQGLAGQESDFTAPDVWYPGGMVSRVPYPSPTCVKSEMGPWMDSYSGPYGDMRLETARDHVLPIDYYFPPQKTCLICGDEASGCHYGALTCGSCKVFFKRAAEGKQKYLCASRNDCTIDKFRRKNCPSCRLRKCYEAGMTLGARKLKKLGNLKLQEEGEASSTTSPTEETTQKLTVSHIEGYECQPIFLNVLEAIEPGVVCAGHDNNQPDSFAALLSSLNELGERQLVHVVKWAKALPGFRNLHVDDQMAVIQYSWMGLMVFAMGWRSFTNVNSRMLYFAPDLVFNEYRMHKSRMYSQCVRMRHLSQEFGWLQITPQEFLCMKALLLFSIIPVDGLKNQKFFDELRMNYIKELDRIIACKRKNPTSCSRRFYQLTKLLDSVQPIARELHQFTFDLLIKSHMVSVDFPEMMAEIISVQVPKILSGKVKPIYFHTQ
Glucocorticoid receptor (Homo sapiens), sequence (P04150 whole entry, looked up): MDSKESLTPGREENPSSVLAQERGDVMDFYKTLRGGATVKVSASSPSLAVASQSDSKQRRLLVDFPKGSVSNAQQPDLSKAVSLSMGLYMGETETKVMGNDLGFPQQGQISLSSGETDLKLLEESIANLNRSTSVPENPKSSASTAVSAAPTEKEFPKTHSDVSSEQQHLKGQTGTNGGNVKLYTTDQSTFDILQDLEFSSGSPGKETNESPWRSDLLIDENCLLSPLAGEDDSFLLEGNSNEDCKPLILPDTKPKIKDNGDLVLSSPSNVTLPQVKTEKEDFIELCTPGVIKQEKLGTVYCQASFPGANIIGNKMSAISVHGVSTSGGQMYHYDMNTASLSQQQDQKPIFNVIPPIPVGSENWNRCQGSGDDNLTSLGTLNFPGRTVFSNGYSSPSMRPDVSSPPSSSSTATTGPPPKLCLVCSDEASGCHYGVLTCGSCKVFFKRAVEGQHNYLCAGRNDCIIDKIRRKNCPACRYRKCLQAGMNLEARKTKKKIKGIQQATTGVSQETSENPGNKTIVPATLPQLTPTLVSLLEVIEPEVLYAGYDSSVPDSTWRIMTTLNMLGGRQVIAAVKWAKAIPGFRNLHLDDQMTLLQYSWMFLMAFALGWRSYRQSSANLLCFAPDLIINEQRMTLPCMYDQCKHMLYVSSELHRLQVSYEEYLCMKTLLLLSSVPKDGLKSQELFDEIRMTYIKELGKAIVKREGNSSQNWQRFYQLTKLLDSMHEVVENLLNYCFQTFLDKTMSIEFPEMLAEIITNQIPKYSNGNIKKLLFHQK

As for `C#CCOc1ccc2c(C)cc(=O)oc2c1`, the Potency result in [1], in test [2], in test [3], in test [4], in test [6] and in [8] was “inactive” each time. Moreover, the Potency result in test [9], in test [10], in test [11], in test [12] and in test [13] was “inactive” in each case. Also, the compound was classed as inactive in test [5] and in [7].

For the compound `O=C(O)CN(CC(=O)O)CC1=CC2C(=CC1=O)Oc1cc(O)c(CN(CC(=O)O)CC(=O)O)cc1C21OC(=O)c2ccccc21` (stereo unspecified), the Potency in test [1], in test [3] and in [6] was 11.2 µM [fluorescent] (active) each time. Further, the Potency entry in test [2], in test [10], in test [11], in test [14], in test [12] and in test [15] was “inactive” each time. Further, the Potency result in test [16] is “inactive”. Moreover, the compound was called inactive in test [5] and in test [7].

With `CNc1cc(OC)c(C(=O)N[C@H]2CCN(Cc3ccccc3)[C@H]2C)cc1Cl`, the Potency entry in test [1], in test [2], in test [3], in test [4], in test [6] and in test [8] was “inactive” throughout. Also, the Potency result in [9], in [10], in [12] and in test [13] was “inactive” throughout. The compound was called inactive in test [5] and in [7]. For the same compound, the Potency is 4.73 µM (active) in test [17] and 8.41 µM (active) in test [14].

Consider `O=C(NOC[C@H](O)CO)c1ccc(F)c(F)c1Nc1ccc(I)cc1F`, for which the Potency result in test [1], in [2], in test [3], in test [4], in test [6] and in test [10] was “inactive” throughout. The Potency entry in test [11], in test [17], in test [14], in test [12] and in test [15] was “inactive” each time. In test [5], the compound was classed as inactive.

As to `Cc1cc(/C=C/c2ccc3cc(N(C)C)ccc3[n+]2C)c(C)n1-c1ccccc1`, the Potency entry in [1], in test [2], in test [3], in test [8] and in test [10] was “inactive” in each case. Further, the call in test [5] and in test [7] was inactive. In addition, the Potency was 4.56 µM (active) in test [12] and 2.66 µM (active) in test [13].

Regarding `O=[N+]([O-])O[C@@H]1CO[C@H]2[C@@H]1OC[C@@H]2O`, the Potency result in test [1], in test [3], in [18], in test [4], in test [6] and in test [8] was “inactive” throughout. In addition, the Potency result in test [9], in test [10], in [14], in [12] and in [13] was “inactive” each time. For the same compound, the compound was classed as inactive in test [5] and in [7].

In the case of `C/C1=C2N=C(/C=C3N=C(/C(C)=C4\[N-][C@@](C)([C@@H]5N=C1[C@](C)(CCC(=O)NCC(C)OP(=O)(O)O[C@H]1[C@@H](O)[C@@H](n6cnc7cc(C)c(C)cc76)O[C@@H]1CO)[C@H]5CC(N)=O)[C@@](C)(CC(N)=O)[C@@H]4CCC(N)=O)[C@@](C)(CC(N)=O)[C@@H]\3CCC(N)=O)C(C)(C)[C@@H]/2CCC(N)=O.CC(=O)O.[Co]` (stereo partly specified), the Potency result in test [1], in test [3], in test [18], in test [4], in test [8] and in test [9] was “inactive” in each case. For the same compound, the Potency result in test [10], in [11] and in test [12] was “inactive” in each case. Further, the result in test [5] and in test [7] was inactive.

Turning to `CSc1nc2cc(Oc3cccc(Cl)c3Cl)c(Cl)cc2[nH]1`, the Potency entry in test [1], in test [3], in test [18], in [4], in test [6] and in test [12] was “inactive” throughout. Also, in test [13], the Potency entry was “inactive”. In addition, the result in test [5] and in test [7] was inactive. Further, the Potency in test [10] is 10.7 µM (active); in [11], 18.8 µM (active); in [14], 21.1 µM (active).

In the case of `CCC(=O)O[C@H]1CC[C@H]2[C@@H]3CCc4cc(O)ccc4[C@H]3CC[C@]12C`, the Potency result in test [1], in test [3], in test [18], in test [4], in test [6] and in [12] was “inactive” in each case. The Potency entry in [13] and in test [16] was “inactive” each time. The result in test [5] and in test [7] was inactive. Moreover, the Potency was 23.7 µM (active) in test [11]; 21.1 µM (active) in test [17]; 23.7 µM (active) in test [14]; 3.01 µM (active) in test [19]; 4.73 µM (active) in test [15].
